From PubChem BioAssay
In the library only some 3% were active in any assay of this set; here they are far more common.
Nrf2 block = blocks Nrf2 signaling; 360,000 compounds, 2.1% hits; AID 504444; A549 ARE-Fluc reporter, luciferase luminescence, 18-24 h; Potency, µM (titrated, usually from 46 µM), hits mostly inhibitors; further: nearly all actives have a fitted effect of over 60% in size
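Nrf2 function is reported as luminescence of an ARE-controlled luciferase in A549 cells. Compounds were tested at several concentrations, and a CellTiter-Fluor read on the same wells flagged cytotoxicity.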
Nrf2 activator = activates Nrf2 signaling. AREc32 ARE-luciferase reporter (MCF7-derived line), luminescence, 24 h. Potency, µM (highest dose often 46.1 µM), hits mostly activators. 410,000 compounds, 0.31% hits; further: nearly all actives have a fitted effect of over 65% in size
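AREc32_Fluc, 1000 cells/well, OPTI-MEM + 5% FBS, o/n 37 deg C 5% CO2; 23 nL cpd by pin tool, 24 hr; Steady-Glo 30 min RT, luminescence.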
TrxR1 inh = inhibitors of rat thioredoxin reductase 1; O89049; recombinant rTrxR1, NADPH fluorescence consumption, selenite substrate; Potency, µM (highest dose often 114 µM), actives largely listed as inhibitors; 390,000 compounds, 1% hits; AID 588453; further: nearly all actives have a fitted effect of over 65% in size
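Rat TrxR1 (90 nM in the dispensed reagent) was pre-reduced with 400 uM NADPH for 5 min at room temperature, then incubated with compound for 15 min. After 400 uM selenite was added, NADPH fluorescence (Ex 340/Em 450 nm) was followed for 8 min.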
A549 tox = A549 cytotoxicity, counter-screen for Nrf2 inhibitors; 390,000 compounds, 0.16% hits; A549 ARE-Fluc cells, CellTiter-Fluor viability, 18-24 h; Potency, µM (top dose mostly 46 µM), most hits filed as inhibitors
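A549 ARE_Fluc cells in 5% FBS OPTI-MEM were exposed to compounds in concentration-response for 18-24 h at 37 deg C. Viability was read by CellTiter-Fluor fluorescence (Ex 405/Em 525) after 30 min, before the luciferase read.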
GALK inhibitor = inhibitors of human galactokinase; P51570; AID 1868; Potency, µM (highest dose often 57.5 µM), hits mostly inhibitors; 270,000 compounds, 0.007% hits; Purified GALK, Kinase-Glo residual ATP luminescence
Target sequence (P51570 whole entry, looked up): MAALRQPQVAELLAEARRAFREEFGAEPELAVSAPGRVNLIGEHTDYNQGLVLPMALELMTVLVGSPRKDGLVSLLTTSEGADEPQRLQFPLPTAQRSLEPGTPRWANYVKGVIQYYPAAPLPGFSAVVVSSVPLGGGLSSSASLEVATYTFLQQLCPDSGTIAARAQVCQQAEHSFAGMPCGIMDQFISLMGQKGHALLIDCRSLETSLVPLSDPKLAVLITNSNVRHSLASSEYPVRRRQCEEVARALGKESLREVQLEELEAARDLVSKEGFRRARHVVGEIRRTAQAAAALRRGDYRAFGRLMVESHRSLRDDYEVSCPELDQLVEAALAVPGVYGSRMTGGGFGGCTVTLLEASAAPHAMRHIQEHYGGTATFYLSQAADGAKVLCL
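Human GALK (5 nM) with 35 uM ATP and 100 uM galactose in 20 mM HEPES pH 8.0, 5 mM MgCl2, 60 mM NaCl, 1 mM DTT, 0.01% BSA. After 1 h at room temperature, leftover ATP was read by Kinase-Glo Plus luminescence.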
TrxR1 substrate = substrates of rat thioredoxin reductase 1 | O89049 | 390,000 compounds, 0.01% hits | Potency, µM (doses to about 114 µM) | purified TrxR1 substrate turnover, NADPH consumption readout | AID 588456; further: nearly all actives have a fitted effect of over 50% in size
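Rat TrxR1, dispensed at 90 nM, was prereduced with 400 uM NADPH (final) for 5 min at ~22 deg C, then incubated with compound 15 min before 400 uM selenite. A first-read NADPH fluorescence drop versus no-compound background flagged substrates.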
Large screens that a line does not name were inactive. The call rests on the fitted dose curve; in most records, active means well fitted curve in the direction sought with a large enough effect; inconclusive means small, poorly fitted or top-dose-only effect, or another doubt; inactive means no such curve, though single readings can be large; an effect the other way counts as inactive or inconclusive.

Cc1ccc(-c2cc(-c3ccc(Cl)cc3)c(C#N)c(N)n2)o1	TrxR1 inh 50.1µM
CNC(=O)[C@H]1O[C@@H](n2cnc3c(NCc4cccc(I)c4)nc(Cl)nc32)[C@H](O)[C@@H]1O	Nrf2 block 18.4µM (no result: GALK inhibitor)
O=C(c1ccccc1NS(=O)(=O)c1ccc([N+](=O)[O-])cc1[N+](=O)[O-])N1O[C@@H]2C=C[C@H]1C2	Nrf2 activator inconclusive, TrxR1 inh 3.2µM (no result: GALK inhibitor)
O=C(NCc1ccco1)c1cccc2c1C(=O)c1ccc(/C=C/c3ccccc3)cc1S2(=O)=O	TrxR1 inh 22µM (no result: GALK inhibitor)
O=C1NC(=O)C(c2ccc(F)cc2)N1 (centres undefined)	none
CCN(C(=O)CCCC(=O)N(CC)c1ccccc1)c1ccccc1	none (no result: GALK inhibitor)
CC(=O)c1ccc(N2CCN(c3ccc(C(N)=O)cc3[N+](=O)[O-])CC2)cc1	none
COc1ccc(/C=N/OCC(=O)Nc2cc(C)on2)cc1OC	none
COc1ccc(C2C(C(=O)Nc3ccc(C)cc3C)=C(C)Nc3nc(SCc4cccc(C)c4)nn32)c(OC)c1 (centres undefined)	none (no result: GALK inhibitor)
O=C(CN(CCc1ccccc1)S(=O)(=O)c1ccccc1)NCc1ccc(Cl)cc1	Nrf2 block 20.6µM (no result: GALK inhibitor)
COc1ccc(NC(=O)Cn2nnc(-c3ccccc3NS(=O)(=O)c3ccccc3)n2)cc1	Nrf2 block 21µM
CCN(CC)S(=O)(=O)c1ccc(S(=O)(=O)N2CCCC(C(=O)NC3CC3)C2)cc1 (centres undefined)	Nrf2 block 5.8µM
Cc1[nH]nc2c1-c1nc3ccccc3nc1C(C)(C)C2	Nrf2 block 15µM, A549 tox 15µM
Cc1cc(C)c2nc(C(F)(F)F)nc(N3CC(C)OC(C)C3)c2c1 (centres undefined)	none
COc1ccccc1-c1nc(S(=O)(=O)c2ccccc2)c(N2CCCCC2)o1	TrxR1 inh 0.89µM
CS(=O)(=O)c1ccc(C(=O)NCCN2C(=O)S/C(=C\c3cccnc3)C2=O)cc1[N+](=O)[O-]	TrxR1 inh 17.8µM
COc1ccc(-c2cc(C(=O)OCC(=O)c3c(N)n(C)c(=O)n(C)c3=O)c3ccccc3n2)cc1	Nrf2 block inconclusive
Cc1ccccc1-c1nc(CS(=O)(=O)CC(=O)NCCCc2ccccc2)c(C)o1	Nrf2 block 21µM, A549 tox inconclusive (no result: GALK inhibitor)
CCCC(=O)NC(=S)Nc1cccc(NC(=O)c2ccccc2)c1	Nrf2 block inconclusive, TrxR1 inh 22µM
CCn1c(=O)n(CC)c2cc(N3CCCCC3)c(NC(=O)Nc3ccccc3C(F)(F)F)cc21	Nrf2 block inconclusive (no result: GALK inhibitor)
Cn1c(N)c(C(=O)COC(=O)c2cc(C(F)(F)F)nc3ccccc23)c(=O)n(Cc2ccccc2)c1=O	Nrf2 block 21µM (no result: GALK inhibitor)
CCC1(c2ccccc2)SCC(c2ccccc2)=NC1=O (centres undefined)	Nrf2 block 18µM (no result: GALK inhibitor)
COc1ccc(CNc2ccc3c(c2)ncn3-c2ccccc2OC)cc1	Nrf2 block 18µM
O=C(COC(=O)c1ccc[nH]c1=O)Nc1ccc(S(=O)(=O)N2CCCC2)cc1	none
CN(CCc1ccccc1)C(=O)c1ccc(NC(=O)Cc2ccc(NC(=O)C3CCCN(C(=O)C4CCC4)C3)cc2)cc1 (centres undefined)	Nrf2 block inconclusive (no result: GALK inhibitor)
O=C(Nc1ccc(Cl)cc1Cl)[C@@H]1CC=C[C@@H]2CCN(C3CCCCC3)C(=O)[C@@H]21	none (no result: Nrf2 block, Nrf2 activator, A549 tox, GALK inhibitor)
COc1cccc(-c2ncc3ccccc3c2COC(=O)N2CCOCC2)c1	none (no result: GALK inhibitor)
COc1c(N2CCN(C(=S)NCc3ccccc3)C(C)C2)c(F)cc2c(=O)c(C(=O)O)cn(C3CC3)c12 (centres undefined)	Nrf2 block 23µM, A549 tox inconclusive
CCOC(=O)c1c(NC(=O)COC)sc2c1CCCC2	none
CCOc1ccc(N(C)S(=O)(=O)c2cc(-c3cc(C)no3)ccc2CC)cc1	none
COc1cccc(NS(=O)(=O)c2ccc3[nH]cc(C(=O)NCCC(C)C)c(=O)c3c2)c1	Nrf2 block 16.4µM
